IL1B secr inh: blocks inflammasome-driven IL-1 beta release. THP-1 LPS/ATP IL-1B secretion, AlphaLISA, 16 h; stronger effect = lower value. activity change, % at 57.5 µM. 360,000 compounds, 4.7% hits. AID 743279; in the data active = activity change below about -50%; inconclusive = mostly about -30% to -49%; also: % is scaled to controls: 0 for no effect and ±100 for the full control effect
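THP-1 cells pretreated 1 hr with compounds (up to 57.5 uM final), then stimulated with LPS (250 ng/mL final) plus ATP (1.25 mM final); secreted IL-1B measured by AlphaLISA after 16 hr, decreased signal indicating inhibition.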
Gal4-VP16 FLuc: inhibits Gal4-VP16 luciferase reporter, ROR gamma counter-screen | Drosophila S2 Gal4-VP16 UAS-luciferase, luminescence, 20 h | Potency, µM (top dose mostly 53.6 µM), for inactives: top-dose activity, negative = inhibition, actives largely listed as inhibitors | 310,000 compounds, 3.5% hits | AID 2546;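 also: Gal4-VP16 expression switched on by copper sulfate through the metallothionein promoter; potency is read from the fitted curve at half-maximal effect; % is scaled to controls: 0 for no effect and ±100 for the full control effect; nearly all actives have a fitted effect of over 50% in size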
SW480 rereplic: induces DNA re-replication in SW480 colon adenocarcinoma cells; SW480 DNA re-replication, Hoechst DNA content imaging, 48 h; Potency, µM (highest dose often 46.1 µM), inactives show top-dose re-replication activation, most hits filed as activators; 340,000 compounds, 1.8% hits; also: potency is read from the fitted curve at half-maximal effect; % of control where 0% means no effect; nearly all actives have a fitted effect of over 55% in size
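250 cells/well; 23 nL cpd via pin tool; 48 hr, 37 C, 5% CO2; Hoechst 40 min; imager read of total nuclear intensity, ex 405/em 500-530 nm.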
RORgamma inh: ROR gamma (mouse) transcription inhibition. Potency, µM (series often up to 53.6 µM), for inactives: top-dose activity change, negative = inhibition, most hits filed as inhibitors. 310,000 compounds, 5.4% hits. Drosophila S2 Gal4-RORgamma UAS-luciferase reporter, 20 h. AID 2551; also: potency is read from the fitted curve at half-maximal effect; % is scaled to controls: 0 for no effect and ±100 for the full control effect; nearly all actives have a fitted effect of over 60% in size
Target sequence (P51450 whole entry, looked up, the tested form may be a part): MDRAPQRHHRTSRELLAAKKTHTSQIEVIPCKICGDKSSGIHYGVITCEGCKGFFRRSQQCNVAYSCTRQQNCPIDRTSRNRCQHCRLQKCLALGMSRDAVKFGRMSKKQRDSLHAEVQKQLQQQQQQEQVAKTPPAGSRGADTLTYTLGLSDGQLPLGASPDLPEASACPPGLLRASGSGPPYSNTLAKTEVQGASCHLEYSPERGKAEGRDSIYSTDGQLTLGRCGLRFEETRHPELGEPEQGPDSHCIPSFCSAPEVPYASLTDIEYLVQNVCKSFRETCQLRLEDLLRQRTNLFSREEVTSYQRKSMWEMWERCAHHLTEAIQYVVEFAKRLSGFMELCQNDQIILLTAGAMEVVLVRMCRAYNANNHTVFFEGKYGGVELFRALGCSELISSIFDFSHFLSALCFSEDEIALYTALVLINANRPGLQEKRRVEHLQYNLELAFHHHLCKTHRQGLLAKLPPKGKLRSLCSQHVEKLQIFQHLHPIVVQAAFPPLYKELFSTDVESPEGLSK
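ROR gamma transcriptional activity was tracked as Gal4-UAS luciferase output in stably transfected Drosophila Schneider cells, with compound added 1 hr before 700 uM copper sulfate induction and a 20 hr ambient-temperature incubation.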
MCF10A rerep: induces DNA re-replication in MCF 10a normal breast cells; Potency, µM (highest dose often 46.1 µM), without a hit: at the top dose activity, positive = re-replication, actives largely listed as activators; 350,000 compounds, 2.9% hits; MCF 10A DNA re-replication, Hoechst nuclear intensity, 48 h; also: potency is read from the fitted curve at half-maximal effect; % of control where 0% means no effect; nearly all actives have a fitted effect of over 50% in size
An asterisk follows results filed as active; i = inactive; ? = inconclusive; · = no result given; [ ] = dose if it differs, or a comment. Shown are actives, neighbours in structure and some others; about 11% of the full set was active somewhere. Unless noted, calls follow the shape of the dose curve; as a rule, active = well fitted curve in the direction sought with a large enough effect; inconclusive = small, poorly fitted or top-dose-only effect, or another doubt; inactive = no such curve, though single readings can be large; an effect the other way counts as inactive or inconclusive.

SMILES	IL1B secr inh	Gal4-VP16 FLuc	SW480 rereplic	RORgamma inh	MCF10A rerep
CCOc1ccc(C(=O)OCCN(CC)CC)cc1	16	4%	-11%	-25%	16%
Cc1c(C(=O)Nc2nc3ccccc3[nH]2)oc2ccccc12	17	5µM*	?	0.89µM*	?
CCC/C=C(\CCC)C(NC(=O)c1ccc(C(F)(F)F)cc1)c1ccc(C(F)(F)F)cc1 (configuration not stated)	·	7%	·	1%	·
CC(=O)N1CCN(c2ccc(NC(=S)NC(=O)/C=C/c3ccccc3)cc2)CC1	·	-2%	·	-33%	·
CCN(c1ccccc1)S(=O)(=O)c1cc(C(=O)Nc2ccc(Br)cc2)ccc1F	?	13µM*	?	17%	?
CC1=NN(C(=O)c2ccc(Cl)cc2)C(O)(c2ccccc2)C1 (configuration not stated)	35	13µM*	?	10µM*	15µM*
Cc1ccc(S(=O)(=O)NCCC(=O)NCC(c2ccc(F)cc2)N2CCOCC2)cc1 (configuration not stated)	-11	·	-11%	·	-4%
CN1/C(=C\C(=O)c2cccs2)C(C)(C)c2ccccc21	0	?	?	?	4.1µM*
COc1cccc(C2=Nn3c(nnc3-c3cccc(OC)c3OC)SC2)c1	·	-1%	·	-3%	·
c1ccc(-c2noc(-c3ccc4c(c3)OCO4)n2)nc1	6	3.2µM*	?	3.2µM*	?
CCOC(=O)Cc1csc(NC(=O)CSc2nncn2C)n1	17	-5%	-4%[9.22 µM]	9%	8%
O=C1c2ccccc2-c2onc3ccc(NCc4ccco4)c1c23	-97*	-28%	?	?	-3%
COc1ccccc1CCNC(=O)c1cccc(S(=O)(=O)N2CCc3ccccc3C2)c1	-18	·	?	·	25%
O=c1[nH]cc(CCc2ccccc2)c(=O)[nH]1	12	·	·	·	·
CCOc1ccc(NC(=O)CCC(=O)c2ccc(Br)cc2)cc1	-14	6%	0.65µM*	1%	4%
Cn1c(-c2ccccc2)cnc1NCc1cc(Cl)ccc1O	-55*	19%	-3%[9.22 µM]	32%	15%
CC(=O)OC1CC[C@@]2(C)C3CC(=O)[C@]4(C)C(C(C)=O)=CCC4C3CC[C@H]2C1 (some centres not stated)	·	-2%	·	-16%	·
CSC1=N/C(=C\c2ccc(F)cc2)C(=O)S1	17	2%	3%	-12%	30%
CCOc1ccccc1NC(=S)NCCc1ccc(F)cc1	1	10µM*	i[1.84 µM]	1.6µM*	-5%
CN1CCN(CC(=O)Nc2cc(N(C)C)nc3ccccc23)CC1	-62*	-15%	16%	-34%	17%
O=C(NCCCN1CCOCC1)C1CCN(S(=O)(=O)c2cccc(C(F)(F)F)c2)CC1	6	·	-6%	·	14%
COc1ccc(CCN2C(=O)c3ccccc3NC2c2cc(Cl)c(O)c(OC)c2)cc1 (configuration not stated)	29	3%	8.2µM*	33%	2.6µM*
CN(C)S(=O)(=O)c1cccc(NC(=S)N/N=C/c2cc(Br)ccc2O)c1	-73*	-8%	?	1%	68%
Cc1ccc(NC(=O)c2ccc([N+](=O)[O-])cc2Cl)nc1	0	?	-5%	-17%	?
CC1(C)Cc2c(c(N3CCOCC3)nc3sc4c(NCc5ccco5)nnnc4c23)CS1	-60*	-14%	0%[9.22 µM]	-2%	-25%
SMILES	IL1B secr inh	Gal4-VP16 FLuc	SW480 rereplic	RORgamma inh	MCF10A rerep
Cc1ccc(C=NNC(=O)c2cc(-c3cccnc3)nc3ccccc23)o1	54	·	7.3µM*	·	5.2µM*
C/C=C\C1=C(CO)[C@H](O)[C@H]2OC2[C@@H]1O (some centres not stated)	·	8%[10 µM]	·	0%[10 µM]	·
Nc1c(C(=O)Nc2ccc(Br)cc2)sc2nc(-c3ccco3)ccc12	8	?	?	-17%	5.2µM*
Cc1cc(Cl)ccc1N=c1ssnc1Cl	?	?	-1%[9.22 µM]	11µM*	?
Cc1cc(C(=O)N/N=C/c2ccc(C)o2)c2ccccc2n1	52	?	5.8µM*	?	1.8µM*
Fc1ccc(NC(=S)Nc2ccc(Br)cc2)cc1	-93*	?	2%	?	3%
N#CC1=C(N)NC(=S)C(C(N)=O)C1c1ccc(Cl)cc1Cl (configuration not stated)	5	?	16µM*	?	15µM*
COc1cc2c3c(c1)c(N=NC(N)=S)c(O)n3C(C)(C)C=C2C	-19	4.5µM*	8%	2µM*	11%
O=C(CSCc1nc2ccccc2[nH]1)N1CCN(c2ccc(F)cc2)CC1	?	?	9%	?	15%
CCc1cc2cccc(C)c2nc1SCC(=O)NC1CCCC1	3	-8%	-6%	-4%	6%
COc1cc(/C=N/NC(=O)c2cncc(Br)c2)cc([N+](=O)[O-])c1O	56	?	4.1µM*	0.32µM*	1%
O=C(c1cnccn1)N1CCC[C@@]2(CCN(Cc3nccs3)C2)C1	·	-8%	·	17%	·
CCOC(=O)C1(Cc2ccccc2)CCCCCC1=O (configuration not stated)	-4	·	1%	·	-4%
CCc1ccc(/C=N/NC(=O)c2c[nH]c3ccccc23)s1	?	-27%	2%	11µM*	3%
COc1ccc(C(C)=O)cc1CN1CCCCC1	-7	?	0%	-4%	15µM*
CCCCc1n(CC(=O)c2ccc(Cl)cc2)c2ccccc2[n+]1C	-68*	3%	-8%	49%	-8%
O=C(Cn1cc([N+](=O)[O-])cn1)Nc1nc2ccccc2s1	-5	19%	?	11%	21µM*
NC(c1cccc(F)c1)c1nc(-c2ccc(Cl)cc2)cs1 (configuration not stated)	2	·	·	·	·

Screening data from PubChem.
